Measurements from publication PMC7862700, “An all-to-all approach to the identification of sequence-specific readers for epigenetic DNA modifications on cytosine”.

Assays:
Experiment in all cases: DAPPL (digital affinity profiling via proximity ligation, sequencing); 10 mM Tris-HCl pH 7.5, 50 mM NaCl, 1 mM DTT, 4% glycerol, room temperature, 30 min; GST-TFs on glutathione beads, 16-mer random dsDNA library, 0.1% formaldehyde crosslink after washing; high values mean tight binding
FLI1 = biological target: T1, FLI1 (Homo sapiens, UniProt Q01543 1-452); conditions: protein: recombinant; tags: N-terminal GST; dsDNA, one strand shown
T1 sequence: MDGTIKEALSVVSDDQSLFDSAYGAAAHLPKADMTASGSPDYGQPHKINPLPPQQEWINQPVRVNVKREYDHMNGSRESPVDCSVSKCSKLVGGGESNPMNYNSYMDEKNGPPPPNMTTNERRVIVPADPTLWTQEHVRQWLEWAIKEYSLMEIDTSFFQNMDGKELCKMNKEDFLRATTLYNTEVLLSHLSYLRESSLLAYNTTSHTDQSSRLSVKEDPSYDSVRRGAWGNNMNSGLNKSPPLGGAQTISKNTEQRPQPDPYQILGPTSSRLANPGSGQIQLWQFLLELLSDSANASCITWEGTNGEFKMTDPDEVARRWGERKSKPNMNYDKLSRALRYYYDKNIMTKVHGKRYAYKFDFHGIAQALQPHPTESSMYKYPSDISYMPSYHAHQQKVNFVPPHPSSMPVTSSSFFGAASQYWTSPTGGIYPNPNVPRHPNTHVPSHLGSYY
Outline: (§1)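 GST fusions of human transcription factors were expressed in yeast and captured with glutathione beads. Once given DNA barcodes and pooled alongside a tag-only sample, they were incubated for 30 min at room temperature with 200 nmole of a random double-stranded 16-mer DNA library in Tris/NaCl/DTT/glycerol buffer, then washed, crosslinked (0.1% formaldehyde), proximity-ligated, PCR-amplified and sequenced on an Illumina NextSeq500. The binding signal of each hexamer is its read frequency for a factor divided by its frequency for the tag-only sample.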

ELK1 = biological target: T2, ELK1 (Homo sapiens, UniProt P19419 1-428); conditions: protein: recombinant; tags: N-terminal GST; dsDNA, one strand shown
T2 sequence: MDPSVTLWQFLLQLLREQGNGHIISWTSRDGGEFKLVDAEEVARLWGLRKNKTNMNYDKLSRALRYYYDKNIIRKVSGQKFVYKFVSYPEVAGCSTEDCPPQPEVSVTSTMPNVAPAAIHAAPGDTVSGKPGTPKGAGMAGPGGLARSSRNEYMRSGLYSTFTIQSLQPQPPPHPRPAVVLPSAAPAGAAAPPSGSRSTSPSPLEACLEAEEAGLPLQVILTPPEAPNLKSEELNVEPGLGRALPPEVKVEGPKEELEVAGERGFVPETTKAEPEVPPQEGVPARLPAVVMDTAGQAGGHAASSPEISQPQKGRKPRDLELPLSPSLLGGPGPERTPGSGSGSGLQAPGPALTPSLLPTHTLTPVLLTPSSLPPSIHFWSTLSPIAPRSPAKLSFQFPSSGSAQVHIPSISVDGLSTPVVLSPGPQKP
Outline: as §1

GABPA = biological target: T3, GABPA (Homo sapiens, UniProt Q06546 1-454); conditions: protein: recombinant; tags: N-terminal GST; dsDNA, one strand shown
T3 sequence: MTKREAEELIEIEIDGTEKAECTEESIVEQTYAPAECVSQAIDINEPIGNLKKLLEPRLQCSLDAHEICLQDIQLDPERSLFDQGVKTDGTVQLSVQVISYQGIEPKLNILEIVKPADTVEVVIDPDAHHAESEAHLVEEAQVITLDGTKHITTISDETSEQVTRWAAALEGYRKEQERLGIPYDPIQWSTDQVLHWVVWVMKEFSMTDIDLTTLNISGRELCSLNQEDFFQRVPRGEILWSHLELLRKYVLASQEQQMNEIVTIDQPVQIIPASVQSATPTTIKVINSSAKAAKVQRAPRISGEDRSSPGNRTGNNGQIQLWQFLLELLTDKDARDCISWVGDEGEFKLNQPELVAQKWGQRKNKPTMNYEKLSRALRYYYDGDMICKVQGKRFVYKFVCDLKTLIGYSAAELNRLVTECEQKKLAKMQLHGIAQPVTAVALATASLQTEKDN
Outline: as §1

ERG = biological target: T4, ERG (Homo sapiens, UniProt P11308 1-479); conditions: protein: recombinant; tags: N-terminal GST; dsDNA, one strand shown
T4 sequence: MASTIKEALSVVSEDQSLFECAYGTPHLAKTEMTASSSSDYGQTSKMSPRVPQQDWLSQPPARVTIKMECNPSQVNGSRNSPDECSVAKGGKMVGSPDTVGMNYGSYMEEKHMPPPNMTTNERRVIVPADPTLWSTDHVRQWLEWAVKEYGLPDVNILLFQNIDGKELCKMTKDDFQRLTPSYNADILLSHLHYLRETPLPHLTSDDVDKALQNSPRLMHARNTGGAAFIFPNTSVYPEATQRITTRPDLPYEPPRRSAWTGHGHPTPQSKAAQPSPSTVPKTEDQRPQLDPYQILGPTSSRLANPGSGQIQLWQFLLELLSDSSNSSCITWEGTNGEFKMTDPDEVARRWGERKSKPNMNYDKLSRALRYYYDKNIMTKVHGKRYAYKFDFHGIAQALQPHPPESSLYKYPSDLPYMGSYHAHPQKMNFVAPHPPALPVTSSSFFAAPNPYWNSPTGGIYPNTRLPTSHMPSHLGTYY
Outline: as §1

ELF1 = ELF1 (Homo sapiens, UniProt P32519 1-619); conditions: protein: recombinant; tags: N-terminal GST; dsDNA, one strand shown
Outline: as §1

EHF = biological target: T5, EHF (Homo sapiens, UniProt Q9NZC4 1-300); conditions: protein: recombinant; tags: N-terminal GST; dsDNA, one strand shown
T5 sequence: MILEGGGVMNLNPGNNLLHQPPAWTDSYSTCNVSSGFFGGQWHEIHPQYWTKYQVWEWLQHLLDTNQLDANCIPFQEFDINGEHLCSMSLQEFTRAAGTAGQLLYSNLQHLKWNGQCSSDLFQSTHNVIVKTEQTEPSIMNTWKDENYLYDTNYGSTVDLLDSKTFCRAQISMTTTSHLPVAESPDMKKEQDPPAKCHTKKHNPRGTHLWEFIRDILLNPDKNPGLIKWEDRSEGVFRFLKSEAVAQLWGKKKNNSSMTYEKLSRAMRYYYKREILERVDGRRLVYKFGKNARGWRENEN
Outline: as §1

SPI1 = SPI1 (Homo sapiens, UniProt P17947 1-270); conditions: protein: recombinant; tags: N-terminal GST; dsDNA, one strand shown
Outline: as §1

SPIB = SPIB (Homo sapiens, UniProt Q01892 1-262); conditions: protein: recombinant; tags: N-terminal GST; dsDNA, one strand shown
Outline: as §1

ELK3 = biological target: T6, ELK3 (Homo sapiens, UniProt P41970 1-407); conditions: protein: recombinant; tags: N-terminal GST; dsDNA, one strand shown
T6 sequence: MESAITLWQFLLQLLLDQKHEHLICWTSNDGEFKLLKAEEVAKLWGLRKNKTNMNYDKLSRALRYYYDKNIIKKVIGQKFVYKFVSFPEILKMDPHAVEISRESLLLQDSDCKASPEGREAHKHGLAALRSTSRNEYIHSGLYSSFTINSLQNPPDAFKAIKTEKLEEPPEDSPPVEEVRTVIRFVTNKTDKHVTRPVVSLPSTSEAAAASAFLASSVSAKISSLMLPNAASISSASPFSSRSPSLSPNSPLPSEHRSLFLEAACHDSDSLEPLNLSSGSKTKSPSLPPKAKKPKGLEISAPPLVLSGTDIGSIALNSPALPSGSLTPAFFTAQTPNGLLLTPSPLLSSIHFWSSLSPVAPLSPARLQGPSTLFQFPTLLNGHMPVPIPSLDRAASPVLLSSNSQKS
Outline: as §1

FEV = biological target: T7, FEV (Homo sapiens, UniProt Q99581 1-238); conditions: protein: recombinant; tags: N-terminal GST; dsDNA, one strand shown
T7 sequence: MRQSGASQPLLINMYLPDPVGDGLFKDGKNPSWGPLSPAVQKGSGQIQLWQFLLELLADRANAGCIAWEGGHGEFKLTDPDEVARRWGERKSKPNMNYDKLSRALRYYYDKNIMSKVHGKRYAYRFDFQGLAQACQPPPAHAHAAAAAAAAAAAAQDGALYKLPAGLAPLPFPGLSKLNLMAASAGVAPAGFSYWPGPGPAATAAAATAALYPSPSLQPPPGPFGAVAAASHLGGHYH
Outline: as §1

ETV5 = ETV5 (Homo sapiens, UniProt P41161 1-510); conditions: protein: recombinant; tags: N-terminal GST; dsDNA, one strand shown
Outline: as §1

HSF1 = HSF1 (Homo sapiens, UniProt Q00613 1-529); conditions: protein: recombinant; tags: N-terminal GST; chain copies: 3; dsDNA, one strand shown
Outline: as §1

SPIC = biological target: T8, SPIC (Homo sapiens, UniProt Q8N5J4 1-248); conditions: protein: recombinant; tags: N-terminal GST; dsDNA, one strand shown
T8 sequence: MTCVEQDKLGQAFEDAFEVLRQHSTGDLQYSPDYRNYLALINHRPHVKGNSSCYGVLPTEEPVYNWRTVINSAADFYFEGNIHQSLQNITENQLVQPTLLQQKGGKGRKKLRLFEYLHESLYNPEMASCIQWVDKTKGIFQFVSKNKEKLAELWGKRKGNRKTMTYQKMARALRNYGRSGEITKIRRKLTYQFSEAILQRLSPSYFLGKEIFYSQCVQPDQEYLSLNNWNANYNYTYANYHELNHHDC
Outline: as §1

ELF4 = ELF4 (Homo sapiens, UniProt Q99607 1-663); conditions: protein: recombinant; tags: N-terminal GST; dsDNA, one strand shown
Outline: as §1

ELK4 = biological target: T9, ELK4 (Homo sapiens, UniProt P28324-2 1-405); conditions: protein: recombinant; tags: N-terminal GST; dsDNA, one strand shown
T9 sequence: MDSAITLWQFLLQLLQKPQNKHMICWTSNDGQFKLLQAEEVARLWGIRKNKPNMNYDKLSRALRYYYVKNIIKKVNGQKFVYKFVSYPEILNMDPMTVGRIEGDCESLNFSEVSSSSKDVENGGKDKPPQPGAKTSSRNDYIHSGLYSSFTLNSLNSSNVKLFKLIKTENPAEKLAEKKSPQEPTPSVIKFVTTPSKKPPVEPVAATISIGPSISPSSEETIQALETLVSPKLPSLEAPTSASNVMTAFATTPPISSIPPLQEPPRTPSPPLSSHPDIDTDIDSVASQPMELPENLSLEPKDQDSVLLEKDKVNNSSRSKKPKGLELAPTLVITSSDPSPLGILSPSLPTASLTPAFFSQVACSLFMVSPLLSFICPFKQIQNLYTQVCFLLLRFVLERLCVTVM
Outline: as §1

ETV2 = biological target: T10, ETV2 (Homo sapiens, UniProt O00321 1-342); conditions: protein: recombinant; tags: N-terminal GST; dsDNA, one strand shown
T10 sequence: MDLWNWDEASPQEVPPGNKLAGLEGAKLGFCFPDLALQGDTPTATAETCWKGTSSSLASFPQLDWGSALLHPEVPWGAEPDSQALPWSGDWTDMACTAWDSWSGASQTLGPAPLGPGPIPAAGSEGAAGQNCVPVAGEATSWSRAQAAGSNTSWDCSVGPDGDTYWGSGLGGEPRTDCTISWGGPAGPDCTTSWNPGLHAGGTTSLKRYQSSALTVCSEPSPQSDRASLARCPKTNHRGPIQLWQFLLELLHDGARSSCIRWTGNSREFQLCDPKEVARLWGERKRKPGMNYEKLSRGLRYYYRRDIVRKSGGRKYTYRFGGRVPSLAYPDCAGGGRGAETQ
Outline: as §1

ELF3 = biological target: T11, ELF3 (Homo sapiens, UniProt P78545 1-371); conditions: protein: recombinant; tags: N-terminal GST; dsDNA, one strand shown
T11 sequence: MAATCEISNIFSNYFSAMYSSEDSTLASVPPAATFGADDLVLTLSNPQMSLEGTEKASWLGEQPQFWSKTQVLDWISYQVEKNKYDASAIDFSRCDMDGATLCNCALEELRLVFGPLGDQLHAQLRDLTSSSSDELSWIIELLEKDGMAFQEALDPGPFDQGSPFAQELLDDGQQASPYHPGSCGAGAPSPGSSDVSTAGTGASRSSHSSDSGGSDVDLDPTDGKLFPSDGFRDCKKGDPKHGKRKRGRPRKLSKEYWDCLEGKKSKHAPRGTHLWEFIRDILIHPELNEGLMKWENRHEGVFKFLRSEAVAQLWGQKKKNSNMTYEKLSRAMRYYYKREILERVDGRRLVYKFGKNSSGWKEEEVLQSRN
Outline: as §1

ETV1 = ETV1 (Homo sapiens, UniProt P50549 1-477); conditions: protein: recombinant; tags: N-terminal GST; dsDNA, one strand shown
Outline: as §1

ETV5, sequence (P41161 whole entry): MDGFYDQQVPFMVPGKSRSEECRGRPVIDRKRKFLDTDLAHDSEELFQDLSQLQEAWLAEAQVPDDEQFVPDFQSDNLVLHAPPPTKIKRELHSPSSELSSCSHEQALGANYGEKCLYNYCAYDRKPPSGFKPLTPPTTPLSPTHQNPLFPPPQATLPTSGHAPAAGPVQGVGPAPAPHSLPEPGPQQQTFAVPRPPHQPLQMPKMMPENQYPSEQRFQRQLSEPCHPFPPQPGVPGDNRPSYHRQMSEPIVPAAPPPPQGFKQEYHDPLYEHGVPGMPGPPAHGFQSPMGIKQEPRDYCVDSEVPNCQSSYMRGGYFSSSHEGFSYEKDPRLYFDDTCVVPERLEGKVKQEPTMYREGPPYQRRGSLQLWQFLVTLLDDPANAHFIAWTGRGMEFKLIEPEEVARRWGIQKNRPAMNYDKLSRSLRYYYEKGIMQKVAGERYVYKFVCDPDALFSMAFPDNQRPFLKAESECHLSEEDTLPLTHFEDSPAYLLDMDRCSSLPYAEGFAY
ELF4, sequence (Q99607 whole entry): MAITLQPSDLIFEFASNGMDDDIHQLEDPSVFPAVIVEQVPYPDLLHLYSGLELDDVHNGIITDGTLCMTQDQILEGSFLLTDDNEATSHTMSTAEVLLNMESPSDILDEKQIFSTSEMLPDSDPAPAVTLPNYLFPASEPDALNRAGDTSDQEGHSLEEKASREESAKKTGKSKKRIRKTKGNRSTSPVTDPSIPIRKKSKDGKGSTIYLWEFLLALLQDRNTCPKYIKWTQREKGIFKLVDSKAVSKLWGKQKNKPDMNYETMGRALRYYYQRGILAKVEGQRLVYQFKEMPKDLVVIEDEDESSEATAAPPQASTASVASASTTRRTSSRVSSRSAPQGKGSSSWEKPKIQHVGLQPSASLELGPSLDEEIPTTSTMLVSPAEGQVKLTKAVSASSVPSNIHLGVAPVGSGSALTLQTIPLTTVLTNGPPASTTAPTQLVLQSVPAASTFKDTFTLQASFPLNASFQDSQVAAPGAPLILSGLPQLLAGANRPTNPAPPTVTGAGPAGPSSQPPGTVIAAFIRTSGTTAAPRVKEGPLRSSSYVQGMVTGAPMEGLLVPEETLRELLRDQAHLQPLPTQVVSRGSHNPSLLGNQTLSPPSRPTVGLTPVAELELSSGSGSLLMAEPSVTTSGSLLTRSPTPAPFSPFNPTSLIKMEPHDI
HSF1, sequence (Q00613 whole entry): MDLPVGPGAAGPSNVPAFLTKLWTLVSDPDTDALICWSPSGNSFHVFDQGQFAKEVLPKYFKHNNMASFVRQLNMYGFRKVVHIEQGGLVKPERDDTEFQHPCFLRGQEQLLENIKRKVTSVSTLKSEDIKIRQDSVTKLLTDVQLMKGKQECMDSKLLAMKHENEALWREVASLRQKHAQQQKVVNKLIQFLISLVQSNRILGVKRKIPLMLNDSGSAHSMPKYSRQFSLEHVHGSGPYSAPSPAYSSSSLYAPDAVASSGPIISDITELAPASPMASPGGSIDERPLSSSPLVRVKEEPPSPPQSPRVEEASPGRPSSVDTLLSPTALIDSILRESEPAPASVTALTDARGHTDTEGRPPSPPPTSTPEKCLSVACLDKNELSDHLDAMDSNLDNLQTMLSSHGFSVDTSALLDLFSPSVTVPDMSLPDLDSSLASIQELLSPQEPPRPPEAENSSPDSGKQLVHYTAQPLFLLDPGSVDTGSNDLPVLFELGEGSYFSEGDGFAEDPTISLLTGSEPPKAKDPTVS
ELF1, sequence (P32519 whole entry): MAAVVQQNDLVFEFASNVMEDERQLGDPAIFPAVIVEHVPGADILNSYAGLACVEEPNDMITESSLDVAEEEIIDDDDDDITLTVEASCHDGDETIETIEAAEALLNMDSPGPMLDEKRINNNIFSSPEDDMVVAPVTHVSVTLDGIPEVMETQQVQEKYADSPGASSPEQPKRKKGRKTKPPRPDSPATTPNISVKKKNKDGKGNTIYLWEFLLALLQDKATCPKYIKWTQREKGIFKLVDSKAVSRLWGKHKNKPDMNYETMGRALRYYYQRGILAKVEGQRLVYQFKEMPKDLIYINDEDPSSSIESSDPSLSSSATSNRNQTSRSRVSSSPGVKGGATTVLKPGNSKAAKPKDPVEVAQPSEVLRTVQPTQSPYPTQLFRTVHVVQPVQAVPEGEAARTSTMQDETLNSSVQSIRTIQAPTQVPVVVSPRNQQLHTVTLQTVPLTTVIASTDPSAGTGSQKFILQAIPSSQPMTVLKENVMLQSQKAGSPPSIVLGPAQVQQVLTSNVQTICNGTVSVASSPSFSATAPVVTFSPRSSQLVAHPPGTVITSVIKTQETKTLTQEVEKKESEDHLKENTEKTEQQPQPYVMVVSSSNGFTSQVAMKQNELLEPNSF
ETV1, sequence (P50549 whole entry): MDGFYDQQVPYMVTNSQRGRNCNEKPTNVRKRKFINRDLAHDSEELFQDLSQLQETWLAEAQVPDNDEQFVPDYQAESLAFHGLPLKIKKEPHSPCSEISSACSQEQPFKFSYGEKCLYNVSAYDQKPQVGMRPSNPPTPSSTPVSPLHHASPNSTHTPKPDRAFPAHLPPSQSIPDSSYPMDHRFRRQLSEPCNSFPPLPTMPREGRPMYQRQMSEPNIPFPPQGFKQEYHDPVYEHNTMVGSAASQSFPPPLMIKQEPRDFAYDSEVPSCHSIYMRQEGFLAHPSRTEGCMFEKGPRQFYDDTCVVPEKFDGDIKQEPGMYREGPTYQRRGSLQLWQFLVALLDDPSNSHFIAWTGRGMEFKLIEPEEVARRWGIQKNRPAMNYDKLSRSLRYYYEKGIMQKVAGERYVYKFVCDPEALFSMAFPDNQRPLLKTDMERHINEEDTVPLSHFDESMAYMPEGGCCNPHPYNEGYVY
SPIB, sequence (Q01892 whole entry): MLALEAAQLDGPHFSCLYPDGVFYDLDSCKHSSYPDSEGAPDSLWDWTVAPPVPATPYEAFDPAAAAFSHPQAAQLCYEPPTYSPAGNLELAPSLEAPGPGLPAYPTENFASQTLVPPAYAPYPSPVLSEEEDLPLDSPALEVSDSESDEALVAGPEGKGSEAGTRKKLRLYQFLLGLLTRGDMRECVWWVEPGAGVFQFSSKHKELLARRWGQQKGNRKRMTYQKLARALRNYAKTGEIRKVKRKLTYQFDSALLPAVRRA

Question: Which results are given for CCATTC?
Answer: binding signal (FLI1): 1.22 fold enrichment (6-mer frequency, TF over GST control); binding signal (ELK1): 1.09 fold enrichment (6-mer frequency, TF over GST control); binding signal (GABPA): 1.1 fold enrichment (6-mer frequency, TF over GST control); binding signal (ERG): 1.2 fold enrichment (6-mer frequency, TF over GST control); binding signal (ELF1): 1.17 fold enrichment (6-mer frequency, TF over GST control); binding signal (EHF): 1.07 fold enrichment (6-mer frequency, TF over GST control); binding signal (SPI1): 1.16 fold enrichment (6-mer frequency, TF over GST control); binding signal (SPIB): 1.09 fold enrichment (6-mer frequency, TF over GST control); binding signal (ELK3): 1.29 fold enrichment (6-mer frequency, TF over GST control); binding signal (FEV): 1.06 fold enrichment (6-mer frequency, TF over GST control); binding signal (ETV5): 1.11 fold enrichment (6-mer frequency, TF over GST control); binding signal (HSF1): 1.15 fold enrichment (6-mer frequency, TF over GST control); binding signal (SPIC): 1.14 fold enrichment (6-mer frequency, TF over GST control); binding signal (ELF4): 1.18 fold enrichment (6-mer frequency, TF over GST control); binding signal (ELK4): 1.22 fold enrichment (6-mer frequency, TF over GST control); binding signal (ETV2): 1.25 fold enrichment (6-mer frequency, TF over GST control); binding signal (ELF3): 1.05 fold enrichment (6-mer frequency, TF over GST control); binding signal (ETV1): 1.14 fold enrichment (6-mer frequency, TF over GST control)
